According to the supplement of paper PMC11732987, “Enantioselective OTUD7B fragment discovery through chemoproteomics screening and high-throughput optimisation” (Communications Chemistry, 2025):

Key:
Assay in all cases: log2 ratio of Biotin-Ahx-Ub-VS probe labelling (fragment/DMSO); higher = less target engagement (more negative = stronger competition), active = hit call of the paper (q ≤ 0.05, log2 ratio ≤ -1)
Conditions in all cases: compound concentration: 200 uM; treatment time: 3 h
USP34 = USP34 (UniProt Q70CQ2)
Method in brief: (§1)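 Average log2 ratios of fragment over vehicle were obtained by unpaired t-test from global-median-normalised Spectronaut label-free quantities. Proteins with ≥2 unique peptides were included. HEK293T lysate (495 µg per sample) was treated in triplicate with fragment at 200 µM or vehicle for 3 h, then with Biotin-Ahx-Ub-VS at 0.5 µM final for 1 h, and labelled DUBs were NeutrAvidin-enriched and run by diaPASEF LC-MS/MS.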

USP36 = target: T1, USP36 (UniProt Q9P275)
T1 sequence (whole entry): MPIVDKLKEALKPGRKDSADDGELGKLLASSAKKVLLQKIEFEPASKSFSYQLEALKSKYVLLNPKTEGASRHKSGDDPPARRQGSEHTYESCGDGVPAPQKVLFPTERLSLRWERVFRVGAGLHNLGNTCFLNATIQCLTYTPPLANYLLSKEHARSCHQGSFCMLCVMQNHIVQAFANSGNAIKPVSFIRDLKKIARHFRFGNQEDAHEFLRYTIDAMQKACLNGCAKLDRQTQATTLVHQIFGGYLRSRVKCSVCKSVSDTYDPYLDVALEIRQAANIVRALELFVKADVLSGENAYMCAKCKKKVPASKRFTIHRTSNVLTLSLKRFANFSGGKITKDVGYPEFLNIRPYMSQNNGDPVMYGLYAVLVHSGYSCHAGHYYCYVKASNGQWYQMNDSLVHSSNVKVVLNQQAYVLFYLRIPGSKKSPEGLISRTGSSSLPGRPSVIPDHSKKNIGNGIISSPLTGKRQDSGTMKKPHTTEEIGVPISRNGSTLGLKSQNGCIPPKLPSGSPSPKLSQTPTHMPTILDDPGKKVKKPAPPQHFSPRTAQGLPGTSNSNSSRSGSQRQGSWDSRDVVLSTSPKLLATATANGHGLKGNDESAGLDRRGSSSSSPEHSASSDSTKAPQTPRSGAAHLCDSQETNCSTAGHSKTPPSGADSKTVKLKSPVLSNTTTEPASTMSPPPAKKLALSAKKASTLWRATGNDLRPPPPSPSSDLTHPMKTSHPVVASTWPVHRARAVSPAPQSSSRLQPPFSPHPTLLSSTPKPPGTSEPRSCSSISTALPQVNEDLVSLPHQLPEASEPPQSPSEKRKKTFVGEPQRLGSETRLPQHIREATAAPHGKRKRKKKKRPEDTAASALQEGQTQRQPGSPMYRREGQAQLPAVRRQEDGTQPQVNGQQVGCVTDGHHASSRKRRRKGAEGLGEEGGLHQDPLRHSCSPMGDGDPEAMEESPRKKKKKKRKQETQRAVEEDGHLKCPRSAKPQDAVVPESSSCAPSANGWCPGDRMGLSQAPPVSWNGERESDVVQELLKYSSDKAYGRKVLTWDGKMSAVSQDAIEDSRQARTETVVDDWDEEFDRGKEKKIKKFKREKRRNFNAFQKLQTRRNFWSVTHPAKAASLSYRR
Method in brief: as §1

USP38 = target: T2, USP38 (UniProt Q8NB14)
T2 sequence (whole entry): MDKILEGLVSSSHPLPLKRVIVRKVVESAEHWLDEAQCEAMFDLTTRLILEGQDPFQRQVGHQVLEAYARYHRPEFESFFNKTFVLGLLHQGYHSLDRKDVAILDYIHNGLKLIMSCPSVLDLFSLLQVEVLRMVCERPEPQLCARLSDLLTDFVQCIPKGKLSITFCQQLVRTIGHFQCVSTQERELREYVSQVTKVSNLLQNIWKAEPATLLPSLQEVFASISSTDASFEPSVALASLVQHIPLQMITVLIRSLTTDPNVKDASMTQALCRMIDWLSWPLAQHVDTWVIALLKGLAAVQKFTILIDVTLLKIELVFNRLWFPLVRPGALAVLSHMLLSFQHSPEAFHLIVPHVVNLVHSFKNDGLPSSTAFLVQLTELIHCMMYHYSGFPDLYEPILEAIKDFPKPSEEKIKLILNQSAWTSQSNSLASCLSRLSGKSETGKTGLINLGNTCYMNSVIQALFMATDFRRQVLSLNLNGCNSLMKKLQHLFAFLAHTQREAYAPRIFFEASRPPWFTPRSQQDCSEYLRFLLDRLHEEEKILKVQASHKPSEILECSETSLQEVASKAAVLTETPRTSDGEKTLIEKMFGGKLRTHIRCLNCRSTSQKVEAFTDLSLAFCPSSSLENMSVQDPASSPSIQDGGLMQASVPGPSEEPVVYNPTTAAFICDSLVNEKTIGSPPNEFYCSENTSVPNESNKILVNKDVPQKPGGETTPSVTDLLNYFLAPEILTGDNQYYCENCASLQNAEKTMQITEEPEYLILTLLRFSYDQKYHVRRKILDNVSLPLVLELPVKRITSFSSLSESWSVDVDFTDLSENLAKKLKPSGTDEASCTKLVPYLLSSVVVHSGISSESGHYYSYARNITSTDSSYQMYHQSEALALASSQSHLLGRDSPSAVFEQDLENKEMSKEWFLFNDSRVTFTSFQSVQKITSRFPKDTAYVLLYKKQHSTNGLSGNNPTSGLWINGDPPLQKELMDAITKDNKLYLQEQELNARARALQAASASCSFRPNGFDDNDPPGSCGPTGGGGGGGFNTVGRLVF
Method in brief: as §1

USP39 = target: T3, USP39 (UniProt Q53GS9)
T3 sequence (whole entry): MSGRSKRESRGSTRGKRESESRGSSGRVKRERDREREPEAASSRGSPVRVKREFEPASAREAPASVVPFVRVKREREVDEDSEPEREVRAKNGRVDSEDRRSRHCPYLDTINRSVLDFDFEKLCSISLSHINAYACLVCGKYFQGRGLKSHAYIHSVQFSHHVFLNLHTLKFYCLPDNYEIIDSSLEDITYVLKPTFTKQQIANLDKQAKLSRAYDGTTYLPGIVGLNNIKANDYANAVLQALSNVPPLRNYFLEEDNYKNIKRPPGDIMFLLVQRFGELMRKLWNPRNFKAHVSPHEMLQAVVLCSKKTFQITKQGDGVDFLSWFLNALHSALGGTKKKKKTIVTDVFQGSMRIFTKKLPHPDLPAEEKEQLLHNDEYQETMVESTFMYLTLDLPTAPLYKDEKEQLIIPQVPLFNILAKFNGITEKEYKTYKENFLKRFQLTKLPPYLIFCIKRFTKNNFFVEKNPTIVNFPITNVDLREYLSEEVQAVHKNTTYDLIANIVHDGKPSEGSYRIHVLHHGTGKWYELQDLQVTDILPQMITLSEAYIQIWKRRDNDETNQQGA
Method in brief: as §1

USP4 = target: T4, USP4 (UniProt Q13107)
T4 sequence (whole entry): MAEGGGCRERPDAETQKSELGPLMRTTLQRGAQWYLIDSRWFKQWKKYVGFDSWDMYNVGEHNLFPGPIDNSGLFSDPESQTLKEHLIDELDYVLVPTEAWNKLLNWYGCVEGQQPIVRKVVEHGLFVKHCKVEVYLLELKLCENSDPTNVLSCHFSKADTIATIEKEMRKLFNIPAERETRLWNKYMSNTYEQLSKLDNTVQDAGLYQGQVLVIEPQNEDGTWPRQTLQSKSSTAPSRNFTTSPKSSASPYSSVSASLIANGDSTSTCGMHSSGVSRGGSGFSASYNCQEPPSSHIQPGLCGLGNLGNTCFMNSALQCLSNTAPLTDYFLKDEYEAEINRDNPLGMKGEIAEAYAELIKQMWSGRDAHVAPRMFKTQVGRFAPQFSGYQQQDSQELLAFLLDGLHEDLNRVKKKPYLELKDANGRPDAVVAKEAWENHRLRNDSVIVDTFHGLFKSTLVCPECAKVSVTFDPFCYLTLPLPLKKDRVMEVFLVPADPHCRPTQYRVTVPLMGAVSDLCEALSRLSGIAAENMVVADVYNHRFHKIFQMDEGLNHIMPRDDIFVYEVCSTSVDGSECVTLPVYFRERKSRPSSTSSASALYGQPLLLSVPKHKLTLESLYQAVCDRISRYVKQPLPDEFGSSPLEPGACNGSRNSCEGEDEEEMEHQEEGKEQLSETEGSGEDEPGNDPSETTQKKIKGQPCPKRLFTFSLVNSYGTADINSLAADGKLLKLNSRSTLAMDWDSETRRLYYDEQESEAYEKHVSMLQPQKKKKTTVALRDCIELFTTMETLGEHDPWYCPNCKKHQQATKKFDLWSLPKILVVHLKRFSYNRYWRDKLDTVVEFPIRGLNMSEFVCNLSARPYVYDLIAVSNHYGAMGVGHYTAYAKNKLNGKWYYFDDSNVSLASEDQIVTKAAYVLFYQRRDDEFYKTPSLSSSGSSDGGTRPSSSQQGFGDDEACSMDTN
Method in brief: as §1

Measured: log2 ratio of Biotin-Ahx-Ub-VS probe labelling

Chain of USP34 (Q70CQ2 whole entry, the tested form may be a part): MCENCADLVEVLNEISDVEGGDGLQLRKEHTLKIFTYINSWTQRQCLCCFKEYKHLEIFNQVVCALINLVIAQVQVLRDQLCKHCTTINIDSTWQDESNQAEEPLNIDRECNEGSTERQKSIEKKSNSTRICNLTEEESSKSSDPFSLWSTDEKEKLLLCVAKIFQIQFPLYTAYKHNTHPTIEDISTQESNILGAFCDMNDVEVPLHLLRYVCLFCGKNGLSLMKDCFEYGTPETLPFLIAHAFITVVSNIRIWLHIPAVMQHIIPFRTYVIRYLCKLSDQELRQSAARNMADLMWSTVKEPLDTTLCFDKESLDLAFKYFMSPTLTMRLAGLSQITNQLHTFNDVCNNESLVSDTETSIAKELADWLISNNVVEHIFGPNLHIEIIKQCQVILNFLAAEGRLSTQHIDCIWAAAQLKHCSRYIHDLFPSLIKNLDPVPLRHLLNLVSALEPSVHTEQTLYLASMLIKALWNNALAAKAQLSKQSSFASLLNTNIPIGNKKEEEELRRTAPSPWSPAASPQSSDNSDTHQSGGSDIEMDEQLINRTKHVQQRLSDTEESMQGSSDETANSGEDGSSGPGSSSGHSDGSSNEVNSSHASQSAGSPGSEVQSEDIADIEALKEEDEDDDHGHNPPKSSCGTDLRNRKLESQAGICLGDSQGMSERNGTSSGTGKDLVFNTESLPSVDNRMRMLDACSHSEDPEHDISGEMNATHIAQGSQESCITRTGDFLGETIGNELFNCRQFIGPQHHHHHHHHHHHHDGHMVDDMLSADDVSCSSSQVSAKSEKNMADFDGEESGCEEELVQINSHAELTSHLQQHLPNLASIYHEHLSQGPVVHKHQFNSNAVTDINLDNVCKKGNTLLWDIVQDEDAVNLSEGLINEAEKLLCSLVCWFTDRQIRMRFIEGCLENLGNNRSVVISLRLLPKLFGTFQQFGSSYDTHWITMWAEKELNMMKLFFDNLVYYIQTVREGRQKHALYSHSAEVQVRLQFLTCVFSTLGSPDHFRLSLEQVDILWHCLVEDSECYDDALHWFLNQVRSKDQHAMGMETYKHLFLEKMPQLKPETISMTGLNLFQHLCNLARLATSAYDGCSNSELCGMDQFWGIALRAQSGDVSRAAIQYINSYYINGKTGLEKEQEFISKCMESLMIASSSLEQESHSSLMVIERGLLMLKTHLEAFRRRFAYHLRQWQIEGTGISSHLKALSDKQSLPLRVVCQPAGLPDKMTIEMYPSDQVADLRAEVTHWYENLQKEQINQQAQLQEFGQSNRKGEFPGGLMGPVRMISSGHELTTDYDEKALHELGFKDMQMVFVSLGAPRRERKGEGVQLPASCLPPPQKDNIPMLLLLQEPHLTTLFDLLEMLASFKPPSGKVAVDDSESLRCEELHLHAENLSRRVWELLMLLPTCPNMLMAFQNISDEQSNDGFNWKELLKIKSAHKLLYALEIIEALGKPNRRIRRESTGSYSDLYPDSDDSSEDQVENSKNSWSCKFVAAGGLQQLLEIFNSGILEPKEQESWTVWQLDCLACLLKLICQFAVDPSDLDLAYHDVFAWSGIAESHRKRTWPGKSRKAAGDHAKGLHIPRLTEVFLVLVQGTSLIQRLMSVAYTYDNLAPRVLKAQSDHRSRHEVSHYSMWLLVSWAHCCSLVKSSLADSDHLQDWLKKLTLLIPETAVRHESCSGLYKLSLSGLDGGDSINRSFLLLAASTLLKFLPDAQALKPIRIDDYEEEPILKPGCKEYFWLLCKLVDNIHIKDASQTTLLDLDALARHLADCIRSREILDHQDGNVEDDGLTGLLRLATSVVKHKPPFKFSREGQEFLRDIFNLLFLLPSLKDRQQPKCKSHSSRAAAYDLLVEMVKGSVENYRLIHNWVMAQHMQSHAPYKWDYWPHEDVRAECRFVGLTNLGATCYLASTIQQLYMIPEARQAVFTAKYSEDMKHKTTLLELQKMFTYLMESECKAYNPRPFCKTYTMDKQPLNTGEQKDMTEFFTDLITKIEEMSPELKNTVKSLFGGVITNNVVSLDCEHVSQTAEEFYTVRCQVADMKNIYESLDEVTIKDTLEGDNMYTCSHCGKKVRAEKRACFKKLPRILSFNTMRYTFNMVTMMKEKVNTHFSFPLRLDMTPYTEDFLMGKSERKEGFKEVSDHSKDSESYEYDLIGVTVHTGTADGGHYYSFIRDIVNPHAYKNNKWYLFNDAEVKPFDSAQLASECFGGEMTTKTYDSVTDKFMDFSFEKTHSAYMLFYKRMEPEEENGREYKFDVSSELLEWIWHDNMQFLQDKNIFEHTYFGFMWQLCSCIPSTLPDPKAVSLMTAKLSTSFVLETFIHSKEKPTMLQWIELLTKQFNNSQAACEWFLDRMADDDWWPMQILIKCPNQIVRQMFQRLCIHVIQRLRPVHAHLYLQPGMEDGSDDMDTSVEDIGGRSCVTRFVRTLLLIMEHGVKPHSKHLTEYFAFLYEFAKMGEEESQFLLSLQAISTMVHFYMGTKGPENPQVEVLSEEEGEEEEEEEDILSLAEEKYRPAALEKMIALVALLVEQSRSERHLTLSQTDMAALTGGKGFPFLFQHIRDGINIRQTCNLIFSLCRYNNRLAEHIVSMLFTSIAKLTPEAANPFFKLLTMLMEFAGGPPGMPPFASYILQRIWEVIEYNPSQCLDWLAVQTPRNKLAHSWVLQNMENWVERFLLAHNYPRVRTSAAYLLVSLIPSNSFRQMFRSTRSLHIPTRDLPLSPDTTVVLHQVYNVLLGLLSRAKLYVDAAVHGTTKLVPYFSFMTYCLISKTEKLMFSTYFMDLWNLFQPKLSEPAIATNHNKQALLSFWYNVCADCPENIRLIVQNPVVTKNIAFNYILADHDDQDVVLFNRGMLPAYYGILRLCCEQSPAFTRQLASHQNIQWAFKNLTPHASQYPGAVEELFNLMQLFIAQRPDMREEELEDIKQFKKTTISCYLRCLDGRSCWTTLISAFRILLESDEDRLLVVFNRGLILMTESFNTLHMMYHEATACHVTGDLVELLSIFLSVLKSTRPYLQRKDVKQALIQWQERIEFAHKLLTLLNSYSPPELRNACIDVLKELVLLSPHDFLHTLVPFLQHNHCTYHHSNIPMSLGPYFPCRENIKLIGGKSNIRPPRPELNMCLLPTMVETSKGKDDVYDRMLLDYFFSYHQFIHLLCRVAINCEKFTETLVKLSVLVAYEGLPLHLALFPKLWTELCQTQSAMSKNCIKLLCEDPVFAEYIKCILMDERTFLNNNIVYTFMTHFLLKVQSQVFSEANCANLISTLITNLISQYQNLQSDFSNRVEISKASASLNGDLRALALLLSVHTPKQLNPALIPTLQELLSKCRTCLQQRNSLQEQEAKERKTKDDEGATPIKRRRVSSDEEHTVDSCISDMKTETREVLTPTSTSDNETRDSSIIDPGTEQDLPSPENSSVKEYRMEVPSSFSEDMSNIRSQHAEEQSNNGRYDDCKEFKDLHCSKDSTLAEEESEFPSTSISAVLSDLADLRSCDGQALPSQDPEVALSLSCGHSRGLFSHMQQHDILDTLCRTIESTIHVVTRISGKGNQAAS

O=C(CCl)N1CCC(c2noc3cc(F)ccc23)CC1
inactive: USP34 -0.276 | USP36 -0.165 | USP38 0.108 | USP39 0.43 | USP4 -0.235
